Consider 24 compounds from PubChem BioAssay (NCATS).

Inconclusive results are not listed. A number with no mark means an inactive call. The source made the active and inactive calls. The call rests on the fitted dose curve; in most records, active means well fitted inhibition curve with a large enough effect; inconclusive means small, poorly fitted or top-dose-only effect; inactive means flat fitted curve, though single readings scatter. Positions of bridges follow the written chain, without caps; N, C: chain ends. Non-standard residues stand in square brackets, D forms with d. Residues, ends and D or L forms follow the SMILES beside them. ξ: configuration not given here. *: point of attachment. Octanoyl(6-Me) = CCC(C)CCCCC(=O)*; ξThr(3R) = C[C@@H](O)C(N)C(=O)O; dDab = NCC[C@@H](N)C(=O)O; Dab = NCC[C@H](N)C(=O)O
On the % scale 0 is the no-effect control and ±100 the full control effect; potency means the concentration at half of the fitted maximal effect.

The assay concerns HEK293. In words: Cytotoxic Profiling of Annotated Libraries Using Quantitative High-Throughput Screening (AID 1296008). Further: nearly all actives have a fitted effect of over 60% in size. The note with it: Five cell lines viability, CellTiter-Glo ATP luminescence, 48-72 h; max response: active compounds read low. In short, it runs like this: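 Compounds were pin-transferred onto cells and incubated 48 or 72 hr at 37 degree Celsius, 95% humidity. CellTiter-Glo was added, plates sat 10 min at room temperature, then ATP-coupled luminescence was imaged as the viability read-out.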
For orientation: In ATP-based viability assays light output follows the ATP content of the culture.
As for `COc1ccc(C[C@@H](C)[C@@H](C)Cc2ccc(OC)c(OC)c2)cc1OC`, the Potency was 2640 nM (active).

For `CC(=O)[C@]1(O)Cc2c(O)c3c(c(O)c2[C@@H](O[C@H]2C[C@H](N)[C@@H](O)[C@H](C)O2)C1)C(=O)c1ccccc1C3=O`, the Potency is 132 nM (active).

As for `CC(C)(O)[C@H]1CC[C@@](C)([C@H]2[C@@H](O)C[C@@]3(C)[C@@H]4C[C@H](O[C@@H]5O[C@H](CO)[C@@H](O)[C@H](O)[C@@H]5O)[C@H]5C(C)(C)[C@@H](O[C@@H]6OC[C@@H](O)[C@H](O)[C@@H]6O)CC[C@@]56C[C@@]46CC[C@]23C)O1`, the max response was 2.98%.

For `COC1=C(OC)C(=O)C(CC=C(C)CCC=C(C)CCC=C(C)CCC=C(C)CCC=C(C)CCC=C(C)CCC=C(C)CCC=C(C)CCC=C(C)CCC=C(C)C)=C(C)C1=O`, the max response was -5.18%.

Take `C[C@H](CCC(=O)O)[C@H]1CCC2C3C[C@H](O)[C@@H]4C[C@H](O)CC[C@]4(C)C3CC[C@@]21C` (some centres undefined): the max response was 4.87%.

`CCOC(=O)C=C[C@H](C[C@@H]1CCNC1=O)NC(=O)[C@@H](CC(=O)[C@@H](NC(=O)c1cc(C)on1)C(C)C)Cc1ccc(F)cc1`: the max response is -0.69%.

As to `CNC(=O)c1ccc(Nc2cc(Nc3ccccc3S(=O)(=O)C(C)C)c3cc[nH]c3n2)nc1`, the Potency is 2090 nM (active).

As to `Cc1cnc(NC(=O)Nc2cc(Br)c(C)cc2OC[C@@H]2CNCCO2)cn1`, the Potency is 1320 nM (active).

Consider `C=C1CCC2[C@](C)(CO)C(O)CC[C@]2(C)C1CC=C1C(=O)OCC1O` (some centres undefined), for which the max response is -3.28%.

In the case of `CC(C)N(CC[C@H](c1ccccc1)c1cc(CO)ccc1O)C(C)C`, the max response is 0.962%.

`FC(F)c1nc2ccccc2n1-c1nc(N2CCOCC2)nc(N2CCOCC2)n1`: the Potency was 1460 nM (active).

Turning to `CON=C(C(=O)N[C@@H]1C(=O)N2C(C(=O)O)=C(CSC(=O)c3ccco3)CS[C@H]12)c1csc(N)n1`, the compound was classed as inactive.

On to `C[C@@H]1[C@H](C)CC[C@]2(C(=O)O)CC[C@]3(C)C(=CC[C@@H]4[C@@]5(C)C[C@@H](O)[C@H](O)[C@@](C)(CO)[C@H]5CC[C@]43C)[C@@H]12`, for which the max response was -10.4%.

`Nc1ccn(C2CO[C@H](CO)O2)c(=O)n1` (some centres undefined): the max response is -12.3%.

For `O=C(CN1C(=O)C2(CCCC2)NC[C@H]1c1cc(F)cc(F)c1)Nc1ccc2c(c1)C[C@@]1(C2)C(=O)Nc2ncccc21`, the outcome was inactive.

Turning to `Nc1nc(=O)n([C@H]2C[C@H](O)[C@@H](CO)O2)cc1F`, the Potency was 74.3 nM (active).

Take `CCC(C)CCCCC(=O)N[C@@H](CCN)C(=O)NC(C(=O)N[C@H](CCN)C(=O)N[C@@H]1CCNC(=O)C([C@@H](C)O)NC(=O)[C@@H](CCN)NC(=O)[C@@H](CCN)NC(=O)[C@@H](CC(C)C)NC(=O)[C@H](Cc2ccccc2)NC(=O)[C@H](CCN)NC1=O)[C@@H](C)O` (stereo partly drawn) ({Octanoyl(6-Me)}-[Dab][ξThr(3R)][dDab][dDab][Dab]F[dL][dDab][dDab][ξThr(3R)]; lactam 4-C): the compound was classed as inactive.

For the compound `CN[C@H]1[C@@H](O)[C@@H]2O[C@@H]3O[C@H](C)CC(=O)[C@]3(O)O[C@@H]2[C@@H](NC)[C@H]1O`, the max response was -3.13%.

For `O=C1c2c(O)cccc2[C@@H]([C@@H]2O[C@H](CO)[C@@H](O)[C@H](O)[C@H]2O)c2cc(CO)cc(O)c21`, the compound was classed as inactive.

On to `CC(=O)N[C@@H]1[C@H](O[C@@H]2c3ccc(c(Cl)c3)Oc3cc4cc(c3O[C@H]3O[C@H](CO)[C@@H](O)[C@H](O)[C@H]3NC(=O)CCCCCCCC(C)C)Oc3ccc(cc3Cl)C[C@H]3NC(=O)[C@H](N)c5ccc(O)c(c5)Oc5cc(O)cc(c5)[C@H](NC3=O)C(=O)N[C@H]4C(=O)N[C@H]3C(=O)N[C@@H]2C(=O)N[C@@H](C(=O)O)c2cc(O)cc(O[C@H]4O[C@H](CO)[C@@H](O)[C@H](O)[C@H]4O)c2-c2cc3ccc2O)O[C@H](CO)[C@@H](O)[C@@H]1O`, for which the compound was classed as inactive.

With `O=c1ccn([C@@H]2O[C@H](CO)[C@H](O)[C@@H]2F)c(=O)[nH]1`, the max response is -5.58%.

In the case of `CON=C(C(=O)N[C@@H]1C(=O)N2C(C(=O)O)=C(Cn3ccc(=N)n3CCO)CS[C@H]12)c1csc(N)n1`, the max response was -24.1%.

Take `O=C(C=Cc1ccc(CN(CCO)CCc2c[nH]c3ccccc23)cc1)NO`: the Potency was 372 nM (active).

In the case of `C[C@H](NC(=O)C(C#N)=Cc1cccc(Br)n1)c1ccccc1`, the Potency is 4180 nM (active).
